Source: PubChem BioAssay (NCI)
About 83,000 compounds went through this panel and 20% of them were active in at least one assay; those are over-represented in the sample as a whole.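 Each cell line was grown in a 96-well plate and treated with one concentration of compound for 48 hours. Values below 10 were considered active.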 A number with no mark means an inactive call. Active and inactive are the calls of the source.

System: SW-620 colon
Test: NCI-60 one-dose screen, 48 h (100 = growth as untreated, 0 = no growth, -100 = all killed)
Conditions: 10 µM unless noted

SMILES | growth
CC(C)C[C@H](NC(=O)/C=C/Cn1ccc2ccccc2c1=O)B(O)O | 24.6%
C[C@]12CCC(=O)C=C1CC[C@H]1[C@@H]3C[C@@H](O)[C@](O)(C(=O)CO)[C@@]3(C)C[C@H](O)[C@@]12F | 95.5%
CNNc1ncnc2c1cnn2-c1ccc(S(N)(=O)=O)cc1 | 98.6%
O=C(C(=O)c1cc(Br)ccc1O)c1cc(Br)ccc1O | 66.5%
COc1ccc(/C=C2\CCc3ccccc3C2=O)cc1 | 66.9%
CC(C)N(Cc1ccccc1)c1c(S)ssc1=S | 9.47% (active)
O=C1C=CC(=O)N1c1ccccn1 | 101%
COc1cccc(/C=N\NC(=O)c2ccncc2)c1O | 62.5%
CN[C@@H]1C(OC2[C@H](O[C@H]3[C@H](O)[C@@H](O)[C@H](N=C(N)N)[C@@H](O)[C@@H]3N=C(N)N)OC(C)[C@]2(O)CO)OC(CO)C(O)C1O (stereo not given in full) | 104%
CC(C)Sc1nc(-c2ccc(Br)cc2)c(C#N)c(N2CCCCC2)n1 | 102%
O=CN1N=C(c2ccc(Nc3ccnc4cc(Cl)ccc34)cc2)CC1c1ccc(Cl)cc1 (stereo not given) | 32.9%
O=C(O)c1ccc2cccnc2c1O | 26.1%
O=C(Nc1ccc2c(c1)C(=O)c1ccccc1-2)c1ccccc1 | 55.4%
Nc1ccccc1C#Cc1ccccc1C#Cc1ccc(OCCCCCCOc2ccc(C#Cc3ccccc3C#Cc3ccccc3N)cc2)cc1 | 98.9%
O=C(CC(C(=O)c1ccccc1)N1CCN(Cc2ccccc2)CC1)c1ccccc1 (stereo not given) | 11.8%
Cc1ccc(S(=O)(=O)N2CCN(C(=O)CSc3nc4ccc(C)cc4[nH]3)CC2)cc1 | 102%
CCCCc1ccc(C(N)=O)nc1 | -90% (active)
CC(=O)O[C@H]1CC[C@@]2(C)C(=CC[C@@H]3[C@@H]2CC[C@]2(C)C(c4cccnc4)=CC[C@@H]32)C1 | 76.4%
COc1cnc2c(c1)C(=O)c1c-2n(CCCN2CCOCC2)c(=O)c2cc(F)ccc12 | 6.66% (active)
O=Cc1ccccc1C(=O)O | 102%

SMILES | growth
O=C(NCCNC(=O)Oc1cccc2ccccc12)Oc1cccc2ccccc12 | 102%
COc1ccc2cc(C3=CC(=O)CCC3)ccc2c1 | 117%
COc1ccc(NS(=O)(=O)N2CCCCC2)cc1 | 98%
[N-]=[N+]=NCc1ncc(-c2ccc(C(F)(F)F)cc2)c(NC2CCCCCC2)n1 | 75.4% [50 µM]
O=C(CNC(=O)c1cccc2ccccc12)Nc1ccccc1Cc1ccccc1 | 25.5% [5 µM]
COc1ccc2c(c1)[n+](=O)c(/C=C/C(=O)c1cc(OC)c(OC)c(OC)c1)c(C)n2[O-] | 21.7%
O=C1NCCc2c1noc2-c1ccccc1 | 109%
Cc1sc2nc(N3CCCCC3)[nH]c(=O)c2c1C | 96.2%
CS(=O)(=O)N1CCN(Cc2cc3nc(-c4cccc5[nH]ncc45)nc(N4CCOCC4)c3s2)CC1 (tested in a mixture with another compound) | 40.8%
C=CCN(/C=C/CN(CC=C)CC=C)CC=C | 102%
O=C(O)C1CCN(S(=O)(=O)c2ccc(-c3ccccc3)cc2)CC1 | 98.2%
Cc1ccc(NC(=O)c2sc3nc4c(cc3c2N)C(=O)CCC4)cc1 | 67%
Oc1c(Cl)cc(Oc2cc(Cl)c(O)c(CN3CCOCC3)c2)cc1CN1CCOCC1 | 98.3%
COC(=O)[C@H](CCCCNC(=O)OCc1ccccc1)NC(=O)[C@@H](NC(=O)Nc1cc(C(F)(F)F)cc(C(F)(F)F)c1)C(C)C | -14.6% [100 µM] (active)
CCSc1nc(Nc2ccc(S(=O)(=O)Nc3ccon3)cc2)c(C#N)c(-c2cccc(Br)c2)n1 | 110%
CCCCN1c2nc3ccccc3cc2Sc2cc3ccccc3nc21 | 94.4%
COc1cc(/C=C\C(C)=N\Nc2ccccc2)ccc1O | 106%
O=c1[nH]c(SCc2ccccc2)nc2nc(Nc3ccc(NC(=S)Nc4ccccc4)cc3)nc(-c3ccc(O)cc3O)c12 | 96.8%
O=C(Oc1ccccc1)C(Br)C(Br)c1ccccc1 (stereo not given) | -77% (active)
O=c1oc2c(cc1-c1ccc([N+](=O)[O-])cc1)C(O)Oc1ccccc1-2 (stereo not given) | 91.9%
